“And” between values parts separate entries of the source, which are not always exact repeats. Equal entries are not always repeated. Records with an inconclusive call do not appear. Some structures have more than one record in an assay (separate samples or runs), and their calls can disagree. The source made the active and inactive calls. Calls come from the whole dose curve; as a rule, active = well fitted curve in the direction sought with a large enough effect; inconclusive = small, poorly fitted or top-dose-only effect, or another doubt; inactive = no such curve, though single readings can be large; an effect the other way counts as inactive or inconclusive.
How the values were obtained:
WaGa = assay: qHTS assay to identify novel small-molecules to repurpose for Merkel cell carcinoma treatment (AID 1296009); details: MCC and control cell lines, CellTiter-Glo viability, 72 h; series mostly up to 46 µM; note: nearly all actives have a fitted effect of over 60% in size; note: potency is the fitted concentration of half-maximal effect
How it was run: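 72 hr, 37 degree celsius; NPC 8-pt / MIPE 11-pt dose response; compound pinned in DMSO; CellTiter-Glo, 10 min RT, luminescence; normalized to no-cell and DMSO controls.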

C33A = assay: Primary qHTS to identify gynecologic anti-cancer compounds using libraries of approved drugs and bioactive compounds (AID 1345084); details: Gynecologic cancer cell panel viability, ATPlite luminescence, 48 h; series mostly up to 57.5 µM; note: nearly all actives have a fitted effect of over 55% in size; note: potency is the fitted concentration of half-maximal effect
How it was run: (§1)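 ATP-based viability (ATPlite), 1,000 cells/well, 16 h pre-incubation, 48 h compound at 37 C, 5% CO2, 15 min RT before read.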

Es-2 = assay: as above; details: Gynecologic cancer cell panel viability, ATPlite luminescence, 48 h; series mostly up to 57.5 µM
How it was run: as §1

HeLa = assay: as above; details: Gynecologic cancer cell panel viability, ATPlite luminescence, 48 h; series mostly up to 57.5 µM
How it was run: as §1

Hek293T = assay: as above; details: Gynecologic cancer cell panel viability, ATPlite luminescence, 48 h, control line for the selectivity index; series mostly up to 57.5 µM
How it was run: as §1

JEG-3 = assay: as above; details: Gynecologic cancer cell panel viability, ATPlite luminescence, 48 h; series mostly up to 57.5 µM
How it was run: as §1

OV90 = assay: as above; details: Gynecologic cancer cell panel viability, ATPlite luminescence, 48 h; series mostly up to 57.5 µM
How it was run: as §1

PA-1 = assay: as above; details: Gynecologic cancer cell panel viability, ATPlite luminescence, 48 h; series mostly up to 57.5 µM
How it was run: as §1

SKOV3 = assay: as above; details: Gynecologic cancer cell panel viability, ATPlite luminescence, 48 h; series mostly up to 57.5 µM
How it was run: as §1

Tov-21-G = assay: as above; details: Gynecologic cancer cell panel viability, ATPlite luminescence, 48 h; series mostly up to 57.5 µM
How it was run: as §1

Tov112D = assay: as above; details: Gynecologic cancer cell panel viability, ATPlite luminescence, 48 h; series mostly up to 57.5 µM
How it was run: as §1

[1] = qHTS assay to identify inhibitors of the type 1 interferon - major histocompatibility complex class I in skeletal muscle: Counter screen cell viability and HiBit confirmation (AID 1347412); details: iHSKM muscle cells + IFN-b, HiBiT or CellTiter-Glo, 24 h; Potency: HiBiT; Viability, at 45.9 µM (top of the series); note: nearly all actives have a fitted effect of over 60% in size
How it was run: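 After 24 h with human IFN-beta (4 ng/ml) and compound titrations (top 46 uM final, 1:3, 12 points), HLA-B HiBit myoblasts were lysed for either Nano-Glo HiBiT luminescence or CellTiter Glo viability on paired plates.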

CASKI = assay: Primary qHTS to identify gynecologic anti-cancer compounds using libraries of approved drugs and bioactive compounds (AID 1345084); details: Gynecologic cancer cell panel viability, ATPlite luminescence, 48 h; series mostly up to 57.5 µM; note: nearly all actives have a fitted effect of over 55% in size; note: potency is the fitted concentration of half-maximal effect
How it was run: as §1

astro = assay: Drug repurposing screens with cells derived from glioblastoma tumor samples (AID 1345199); details: viability, ATP luminescence, 48 h; series mostly up to 45.9 µM; note: nearly all actives have a fitted effect of over 40% in size; note: potency is the fitted concentration of half-maximal effect
How it was run: (§2)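 Four patient lines of CD133+ GBM neurospheres were screened at several concentrations; hits were retested in those lines plus three slower-growing GBM lines, using 48-hour treatment and ATP-based viability.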

CAOV3 = assay: Primary qHTS to identify gynecologic anti-cancer compounds using libraries of approved drugs and bioactive compounds (AID 1345084); details: Gynecologic cancer cell panel viability, ATPlite luminescence, 48 h; series mostly up to 57.5 µM; note: nearly all actives have a fitted effect of over 55% in size; note: potency is the fitted concentration of half-maximal effect
How it was run: as §1

[2] = Drug repurposing screens with cells derived from glioblastoma tumor samples (AID 1345199); details: GBM patient neurospheres viability, ATP luminescence, 48 h; note: nearly all actives have a fitted effect of over 40% in size; note: potency is the fitted concentration of half-maximal effect
How it was run: as §2

[3] = at 20 µM (top of the series), tumour line C
[4] = at 21.2 µM (top of the series), tumour line B
[5] = at 46.1 µM (top of the series), tumour line C
% is set by controls: 0 for no effect and ±100 for the full control effect.

COc1cc(Nc2ncc3c(n2)-c2ccc(Cl)cc2C(c2c(F)cccc2OC)=NC3)ccc1C(=O)O
active: Potency (WaGa) 0.148 µM
inactive: Potency (Es-2) | Potency (HeLa) | Potency (Hek293T) | Potency (JEG-3) | Potency (PA-1) | Potency (Tov-21-G) | Potency (Tov112D) | Potency [1]
28.2 µM (active) and inactive: Potency (C33A) | Potency (OV90)
25.1 µM (active) and inactive: Potency (SKOV3)

CNC(=O)c1ccccc1Sc1ccc2c(/C=C/c3ccccn3)n[nH]c2c1
active: Potency (CASKI) 11.2 µM | Potency (Es-2) 15.8 µM and 17.8 µM | Potency (HeLa) 3.98 µM and 3.55 µM | Potency (Hek293T) 10 µM and 12.6 µM | Potency (OV90) 11.2 µM | Potency (Tov-21-G) 11.2 µM | Potency (Tov112D) 8.91 µM | Potency (astro) 2 µM

CCC(C)(C)C(=O)O[C@H]1C[C@@H](C)C=C2C=C[C@H](C)[C@H](CC[C@@H]3C[C@@H](O)CC(=O)O3)[C@H]21
active: Potency ([2]; tumour line A) 0.891 µM | Potency (astro) 3.55 µM
inactive: Potency (C33A) | Potency (CAOV3) | Potency (CASKI) | Potency (JEG-3) | Potency (PA-1) | Potency (SKOV3) | Potency (Tov-21-G) | Potency (Tov112D) | activity, negative = cell killing [2, 3] -22.9% | activity, negative = cell killing [2, 4] -19.9%

CN(C)C(=O)c1ccc(S(=O)(=O)c2ccc(NC(=O)[C@@](C)(O)C(F)(F)F)c(Cl)c2)cc1
inactive: Potency (C33A) | Potency (CAOV3) | Potency (CASKI) | Potency (Es-2) | Potency (HeLa) | Potency (Hek293T) | Potency (JEG-3) | Potency (PA-1) | Potency (Tov-21-G) | Potency (Tov112D)

CC(C)(N)C(=O)N[C@H](COCc1ccccc1)C(=O)N1CCC2(CC1)CN(S(C)(=O)=O)c1ccccc12
inactive: Potency (WaGa) | Potency (C33A) | Potency (CASKI) | Potency (HeLa) | Potency (JEG-3) | Potency (OV90) | Potency (PA-1) | Potency (Tov-21-G) | Potency (Tov112D)

Nc1nc2c(ncn2COCCO)c(=O)[nH]1
inactive: Potency (C33A) | Potency (CAOV3) | Potency (Es-2) | Potency (HeLa) | Potency (Hek293T) | Potency (JEG-3) | Potency (OV90) | Potency (PA-1) | Potency (SKOV3) | Potency (Tov-21-G) | Potency (Tov112D) | activity, negative = cell killing [2, 3] -13.6% | activity, negative = cell killing [2, 4] -4.96% | activity, negative = cell killing ([2]; at 21.3 µM (top of the series), tumour line A) -33.2% | Potency (astro)

Oc1ccc(C2CNCCc3c2cc(O)c(O)c3Cl)cc1 (centres undefined)
inactive: Potency (C33A) | Potency (CASKI) | Potency (Es-2) | Potency (HeLa) | Potency (Hek293T) | Potency (JEG-3) | Potency (OV90) | Potency (PA-1) | Potency (SKOV3) | Potency (Tov-21-G) | Potency (Tov112D) | activity, negative = cell killing [2, 5] 2.51% | Potency (astro)

CN(C)c1ccc(Nc2nc(N)n(C(=O)c3c(F)cccc3F)n2)cc1
active: Potency (HeLa) 12.6 µM
inactive: Potency (C33A) | Potency (CAOV3) | Potency (CASKI) | Potency (Es-2) | Potency (Hek293T) | Potency (JEG-3) | Potency (OV90) | Potency (PA-1) | Potency (SKOV3) | Potency (Tov-21-G) | Potency (Tov112D)

CCc1cncnc1N1CCN(Cc2nc3ccc(C(F)(F)F)cc3[nH]2)CC1
inactive: Potency (C33A) | Potency (CASKI) | Potency (Es-2) | Potency (HeLa) | Potency (Hek293T) | Potency (JEG-3) | Potency (OV90) | Potency (PA-1) | Potency (Tov-21-G) | Potency (Tov112D)

N#Cc1ccc(C(c2ccc(C#N)cc2)n2cncn2)cc1
inactive: Potency (WaGa) | activity, negative = cell killing [2, 3] -3.52% | activity, negative = cell killing [2, 4] -10% | activity, negative = cell killing ([2]; at 21.2 µM (top of the series), tumour line D) -7.94% | Potency (astro)

N[C@@H]1CONC1=O
inactive: Potency (C33A) | Potency (CAOV3) | Potency (CASKI) | Potency (Es-2) | Potency (HeLa) | Potency (Hek293T) | Potency (JEG-3) | Potency (OV90) | Potency (PA-1) | Potency (SKOV3) | Potency (Tov-21-G) | Potency (Tov112D) | activity, negative = cell killing ([2]; at 45.9 µM (top of the series), tumour line B) -2.69% | activity, negative = cell killing ([2]; at 45.9 µM (top of the series), tumour line D) 4.98% | activity, negative = cell killing ([2]; at 46 µM (top of the series), tumour line A) -17.4% | activity, negative = cell killing [2, 5] -0.848% | Potency (astro)

CN1CCN(CCCN2c3ccccc3Sc3ccc(C(F)(F)F)cc32)CC1
active: Potency (OV90) 11.2 µM | Potency (SKOV3) 14.1 µM | Potency ([2]; tumour line A) 2.51 µM | Potency ([2]; tumour line B) 15.8 µM | Potency ([2]; tumour line D) 6.31 µM | Potency (astro) 25.1 µM
inactive: Potency (WaGa) | Potency (C33A) | Potency (HeLa) | Potency (JEG-3) | Potency (Tov-21-G) | activity, negative = cell killing [2, 5] -24.2%

COc1ccccc1[C@H](c1cccc2ccccc12)[C@@](C)(C#N)C(=O)N1CCC(c2cccc(C(F)(F)F)c2)CC1
inactive: Potency (C33A) | Potency (CAOV3) | Potency (CASKI) | Potency (Es-2) | Potency (HeLa) | Potency (Hek293T) | Potency (JEG-3) | Potency (OV90) | Potency (PA-1) | Potency (Tov-21-G) | Potency (Tov112D)

Cc1csc(NC(=O)c2sc3nc4c(c(C(F)(F)F)c3c2N)CCC4)n1
active: Potency (CAOV3) 1.12 µM | Potency (Es-2) 2.51 µM | Potency (HeLa) 2.82 µM | Potency (Hek293T) 3.55 µM | Potency (OV90) 12.6 µM | Potency (Tov-21-G) 3.55 µM | Potency (Tov112D) 11.2 µM
inactive: Potency (WaGa)

CC[C@H](Nc1ncnc2nc[nH]c12)c1nc2cccc(F)c2c(=O)n1-c1ccccc1
inactive: activity change, negative = cytotoxicity (C33A) -4.71% [at 11.6 µM] | activity change, negative = cytotoxicity (CASKI) -22.6% [at 11.6 µM] | activity change, negative = cytotoxicity (Es-2) -27.1% [at 11.6 µM] | activity change, negative = cytotoxicity (HeLa) -8.83% [at 11.6 µM] | activity change, negative = cytotoxicity (Hek293T) -17.7% [at 11.6 µM] | activity change, negative = cytotoxicity (JEG-3) -10.7% [at 11.6 µM] | activity change, negative = cytotoxicity (OV90) -4.59% [at 11.6 µM] | activity change, negative = cytotoxicity (PA-1) 0.976% [at 11.6 µM] | activity change, negative = cytotoxicity (Tov-21-G) -9.1% [at 11.6 µM] | activity change, negative = cytotoxicity (Tov112D) -0.869% [at 11.6 µM]

From PubChem BioAssay (NCATS)
